Some test systems named below: S6K1; SBK1; SGK2; SGK3; SGK; SIK2; SIK; SLK; SNRK; SRC.
Holding throughout (settings): concentration: 1 μM, replicates: in singlicate; n = 1
Experiment [1] deals with RPS6KA5(Kin.Dom.2-C-terminal).
Experiment [2] concerns T1, RSK1(Kin.Dom.1-N-terminal).
T1 construct: gene RPS6KA1

Experiment [3] has as its system T2, RSK1(Kin.Dom.2-C-terminal).
T2 construct: gene RPS6KA1

The test system of experiment [4] is T3, RSK2(Kin.Dom.1-N-terminal).
T3 construct: gene RPS6KA3

The subject of experiment [5] is T4, RSK2(Kin.Dom.2-C-terminal).
T4 construct: gene RPS6KA3

Experiment [6] concerns T5, RSK3(Kin.Dom.1-N-terminal).
T5 construct: gene RPS6KA2

Experiment [7] concerns T6, RSK3(Kin.Dom.2-C-terminal).
T6 construct: gene RPS6KA2

Experiment [8] relates to T7, RSK4(Kin.Dom.1-N-terminal).
T7 construct: gene RPS6KA6

Experiment [9] deals with T8, RSK4(Kin.Dom.2-C-terminal).
T8 construct: gene RPS6KA6

A further experiment concerns T9, SNARK.
T9 construct: gene NUAK2
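Note: KINOMEscan kinase panel screen.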

Regarding `Fc1cccc(COc2ccc(Nc3ncnc4cc[nH]c34)cc2Cl)c1`, the “%Inh” value in [1] was determined as 0%; in experiment [2] it was 12%; in experiment [3], 23%; in experiment [4] it was 15%; in experiment [5], 0%; in [6] it was 8%. Besides, the “%Inh” value in experiment [7] worked out at 26%; in experiment [8], 20%; in [9], 29%; with S6K1 it was 21%; in the experiment with SBK1, 52%; with SGK2, 26%. Moreover, the “%Inh” value in the experiment with SGK3 worked out at 40%; with SGK, 23%; in the experiment on SIK2, 0%; in the experiment with SIK, 15%; in the experiment on SLK it was 34%; in the experiment with SNARK, 36%. In addition, the entries for the “%Inh” value in the experiment with SNRK and in the experiment on SRC were 21% and 16%, respectively.
For the compound `NC(=O)c1sc(-n2cnc3ccccc32)cc1OCc1ccccc1F` [GSK1024306], the “%Inh” value in experiment [1] came to 0%; in experiment [2], 0%; in [3], 32%; in experiment [4], 9%; in [5], 31%; in experiment [6] it was 0%. The “%Inh” value came out at 0% in experiment [7]; 0% in [8]; 82% in experiment [9]; 0% with S6K1; 21% with SBK1; 0% in the experiment with SGK2. The “%Inh” value in the experiment on SGK3 stood at 0%; in the experiment with SGK, 4%; in the experiment with SIK2, 0%; in the experiment with SIK it was 4%; in the experiment on SLK it was 63%; with SNARK, 29%. Further, the “%Inh” value with SNRK is on record as 0%; in the experiment with SRC it was 14%.
`N#Cc1ccc(Oc2ccc(Nc3ncnc4cc[nH]c34)cc2Cl)cc1`: the “%Inh” value turned out to be 0% in experiment [1]; 20% in experiment [2]; 17% in experiment [3]; 19% in experiment [4]; 0% in experiment [5]; 9% in [6]. In addition, the “%Inh” value in experiment [7] was 23%; in experiment [8] it was 16%; in [9] it was 32%; in the experiment with S6K1, 10%; in the experiment with SBK1, 27%; with SGK2, 34%. Also, the “%Inh” value with SGK3 is reported as 28%; in the experiment with SGK, 31%; in the experiment on SIK2 it was 37%; with SIK, 0%; in the experiment with SLK it was 7%; with SNARK, 24%. Besides, the “%Inh” value is on record as 38% in the experiment with SNRK and 3% with SRC.
With `CC(C)(C)c1ccc(-n2cnc3c(N)ncnc32)cc1` [SKF-97263], the “%Inh” value in experiment [1] was 0%; in [2] it was 0%; in [3] it was 16%; in [4], 0%; in experiment [5], 28%; in experiment [6], 8%. Also, the “%Inh” value in experiment [7] was 0%; in [8], 15%; in experiment [9], 0%; in the experiment on S6K1 it was 10%; in the experiment with SBK1, 11%; in the experiment on SGK2, 0%. Besides, the “%Inh” value with SGK3 worked out at 15%; in the experiment with SGK, 2%; in the experiment on SIK2, 7%; in the experiment on SIK, 0%; with SLK, 13%; in the experiment on SNARK, 18%. Also, the “%Inh” value with SNRK is reported as 0%; in the experiment with SRC it was 1%.
On to `Cl.c1ccc(Cn2ccc3cc(Nc4ncnc5ccccc45)ccc32)cc1` [GW275568], for which the “%Inh” value was determined as 39% in experiment [1]; 41% in [2]; 23% in [3]; 0% in experiment [4]; 34% in experiment [5]; 2% in experiment [6]. The “%Inh” value is on record as 4% in experiment [7]; 0% in [8]; 26% in [9]; 0% with S6K1; 0% with SBK1; 0% in the experiment with SGK2. Further, the “%Inh” value with SGK3 was found to be 46%; in the experiment on SGK, 0%; in the experiment on SIK2, 2%; in the experiment with SIK it was 0%; in the experiment with SLK, 32%; in the experiment on SNARK it was 35%. Also, the “%Inh” value with SNRK came out at 14%; in the experiment on SRC it was 4%.
With `Cc1cccc(-c2nc(Nc3ccc4[nH]nnc4c3)c3ccccc3n2)n1` [GW867587], the “%Inh” value in experiment [1] is 0%; in experiment [2] it was 0%; in [3], 16%; in experiment [4], 12%; in experiment [5], 0%; in experiment [6] it was 0%. The “%Inh” value was 12% in [7]; 0% in experiment [8]; 0% in [9]; 0% in the experiment on S6K1; 0% with SBK1; 0% in the experiment with SGK2. The “%Inh” value with SGK3, in the experiment with SGK, in the experiment with SIK2, with SIK, in the experiment on SLK and with SNARK was 0% each time. The results for the “%Inh” value in the experiment on SNRK and in the experiment with SRC were 0% and 26%, respectively.
Regarding `CSc1ccc(NC2=C(c3ccccc3Cl)C(=O)NC2=O)cc1` [SB-342411], the “%Inh” value was 1% in experiment [1]; 6% in experiment [2]; 15% in experiment [3]; 0% in experiment [4]; 0% in experiment [5]; 1% in [6]. Also, the “%Inh” value came out at 0% in experiment [7]; 0% in experiment [8]; 0% in experiment [9]; 1% in the experiment with S6K1; 1% in the experiment on SBK1; 0% in the experiment with SGK2. For the same compound, the “%Inh” value with SGK3 came out at 14%; in the experiment on SGK, 0%; in the experiment with SIK2, 5%; in the experiment with SIK it was 0%; in the experiment with SLK, 98.7%; in the experiment on SNARK it was 19%. For the same compound, the entries for the “%Inh” value in the experiment on SNRK and in the experiment on SRC were 0% and 38%, respectively.
On to `COC(=O)c1cccc(NC(=O)NCCNc2ccnc(Nc3ccc(F)cc3)n2)c1` [GSK1379883], for which the “%Inh” value came out at 4% in experiment [1]; 30% in experiment [2]; 0% in experiment [3]; 0% in experiment [4]; 0% in [5]; 0% in experiment [6]. Besides, the “%Inh” value in experiment [7] amounted to 0%; in experiment [8] it was 0%; in experiment [9], 11%; in the experiment on S6K1, 0%; in the experiment with SBK1 it was 3%; with SGK2, 0%. For the same compound, the “%Inh” value with SGK3 was found to be 0%; in the experiment on SGK, 0%; in the experiment with SIK2 it was 0%; in the experiment with SIK, 0%; in the experiment on SLK, 4%; in the experiment on SNARK it was 0%. Besides, the “%Inh” value with SNRK and in the experiment on SRC was 0% in each case.
On to `CCn1c(-c2ccncc2)nc2cnccc21` [SB-735216], for which the “%Inh” value in [1] was found to be 0%; in experiment [2], 19%; in [3], 16%; in experiment [4] it was 19%; in [5], 34%; in experiment [6] it was 8%. For the same compound, the “%Inh” value in [7] was 40%; in experiment [8], 14%; in experiment [9], 39%; in the experiment on S6K1 it was 32%; in the experiment with SBK1, 20%; in the experiment on SGK2 it was 19%. The “%Inh” value in the experiment with SGK3 was determined as 28%; in the experiment on SGK, 5%; with SIK2, 0%; in the experiment on SIK, 19%; in the experiment with SLK, 8%; in the experiment on SNARK, 21%. Also, the entries for the “%Inh” value in the experiment with SNRK and in the experiment with SRC were 17% and 0%, respectively.
Turning to `Fc1cccc(COc2ccc(Nc3ncnc4nn5ccccc5c34)cc2Cl)c1` [GW689066], the “%Inh” value in experiment [1] is listed as 0%; in [2] it was 4%; in experiment [3] it was 0%; in experiment [4], 0%; in [5], 0%; in experiment [6] it was 0%. In addition, the “%Inh” value was 0% in [7]; 0% in [8]; 0% in experiment [9]; 0% in the experiment on S6K1; 2% with SBK1; 0% in the experiment with SGK2. The “%Inh” value in the experiment with SGK3 turned out to be 0%; in the experiment with SGK it was 0%; in the experiment with SIK2, 0%; in the experiment with SIK it was 0%; with SLK, 2%; with SNARK, 0%. The “%Inh” value in the experiment on SNRK and in the experiment on SRC was 0% in each case.
Regarding `Cc1ccc(C)c(NC(=O)NCCNc2ccnc(Nc3ccc(F)cc3)n2)c1` [GSK1379878], the “%Inh” value turned out to be 5% in [1]; 0% in experiment [2]; 0% in [3]; 0% in [4]; 0% in [5]; 0% in experiment [6]. In addition, the “%Inh” value (in experiment [7]; in experiment [8]; in experiment [9]; with S6K1; in the experiment on SBK1; in the experiment on SGK2) was 0% in each case. The “%Inh” value in the experiment with SGK3, in the experiment on SGK, in the experiment on SIK2, with SIK, with SLK and in the experiment with SNARK was 0% each time. The “%Inh” value in the experiment with SNRK and in the experiment on SRC was 0% in each case.

The values above are taken from publication PMC5540273 (PLoS ONE, 2017).
